Screening results as filed in PubChem BioAssay.
NALP3 yeast inh: NALP3 inflammasome inhibitors in reconstituted yeast, primary screen, luminescence, uHTS; Yeast reconstituted NLRP3/ASC/caspase-1, beta-gal luminescence, 24 h; inhibition, % at 10 µM; hit rate 0.39% among 330,000; AID 2825, 2010;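 active = inhibition of 50% or more; inactive = inhibition below 50%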;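 note: plate controls were induced DMSO wells for no effect and uninduced yeast grown without galactose for full effect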
SKKanGAS inh: S. pyogenes SKKanGAS growth inhibitors in kanamycin, primary screen, streptokinase expression inhibitor project, SKKanGAS strain, BacTiter-Glo luminescence | hit rate 1.3% among 300,000 | 6 h | inhibition, % at 7.5 µM;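 active = mean replicate score, as percent of positive control median, at least 50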;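 note: strain carries kanamycin resistance gene driven by streptokinase promoter and grows in 40 µg/ml kanamycin; loss of luminescence reflects streptokinase promoter inhibition or plain growth inhibition; 0% = median of DMSO wells and 100% = positive control at its reference dose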
tim23-1 inh: growth inhibitors of tim23-1 mutant yeast, primary screen, luminescence, uHTS. hit rate 1.3% among 330,000. inhibition, % at 20 µM. S. cerevisiae tim23-1 growth, BacTiter-Glo luminescence, 24 h. AID 463212, 2010;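 active = growth inhibition of the mutant yeast at or above 50%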;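 note: temperature-sensitive mutant grown at 25 °C; plate controls were DMSO-treated mutant yeast for no effect and medium wells lacking yeast for full effect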
tim10-1 inh: growth inhibitors of tim10-1 mutant yeast, primary screen, luminescence, uHTS. S. cerevisiae tim10-1 ts strain growth, BacTiter-Glo, 24 h. inhibition, % at 20 µM. hit rate 2.2% among 330,000. AID 463190, 2010;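 active = inhibition of at least 40%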;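 note: mutant grown at 25 °C; 0% = DMSO wells with yeast and 100% = wells holding no yeast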
TIM10 inh: growth inhibitors of isogenic TIM10 control yeast, primary screen, counter-screen for tim10-1 yeast inhibitor project, luminescence, uHTS. hit rate 1.4% among 330,000. inhibition, % at 10 µM. S. cerevisiae TIM10 strain growth, BacTiter-Glo luminescence, 24 h;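 active = inhibition of 40% or more at the single tested concentration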;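 note: wild-type TIM10 isogenic control strain grown at permissive 25 °C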
tim10-1 confirm: growth inhibitors of tim10-1 mutant yeast, confirmation, single concentration, luminescence, S. cerevisiae. shares compounds with tim10-1 inh. S. cerevisiae tim10-1 ts strain growth, BacTiter-Glo, 24 h. inhibition, % at 20 µM. hit rate 56% among 7,400;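 active = inhibition of yeast growth at or above a set limit in either of two repeat tests at 20 µM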;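 note: tim10-1 mutant grown at permissive 25 °C to find synthetic lethal compounds; 0% = DMSO yeast wells and 100% = medium wells without yeast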
tim10 confirm: growth inhibitors of wild-type TIM10 yeast, confirmation, counter-screen for tim10-1 synthetic lethality project, single concentration, luminescence, S. cerevisiae. S. cerevisiae tim10 strain growth, BacTiter-Glo luminescence, 24 h. AID 463215, 2010. hit rate 63% among 4,600. shares compounds with TIM10 inh. inhibition, % at 10 µM;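 active = inhibition of yeast growth at or above a set limit in either of two replicates at 10 µM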;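 note: this counterscreen used the strain with wild-type TIM10; 0% = yeast with DMSO and 100% = medium wells lacking yeast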
tim23-1 confirm: tim23-1 mutant yeast growth inhibitors, confirmation, luminescence, single concentration | shares compounds with tim23-1 inh | S. cerevisiae tim23-1 growth, BacTiter-Glo luminescence, 24 h | inhibition, % at 20 µM | hit rate 83% among 4,400 | AID 463218, 2010;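 active = inhibition above about 39% in either of two replicate wells at 20 µM, limit read from the data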;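 note: temperature-sensitive tim23-1 mutant grown at 25 °C; 0% = DMSO wells with yeast and 100% = medium wells without yeast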
The depositor's hits bear a star; · = no result shown. Compounds with a hit are over-represented: about 4.6% of the library has one in this group of screens.

SMILES | NALP3 yeast inh | SKKanGAS inh | tim23-1 inh | tim10-1 inh | TIM10 inh | tim10-1 confirm | tim10 confirm | tim23-1 confirm
C=C(C)[C@@H]1CC[C@]2(C(=O)O)CC[C@]3(C)C(CCC4[C@@]5(C)CC[C@H](O)C(C)(C)C5CC[C@]43C)C12 (some centres undefined) | 12 | 25 | -7 | 5 | -11 | · | · | ·
N#C/C(=C\c1cccnc1)C(=O)Nc1ccc(Cl)cc1 | 14 | 2 | 76* | 61* | 61* | 26 | 38* | 66*
Cc1cccc(C=Nc2ccc3c4c(cccc24)CC3)c1O | 25 | -5 | 38 | 38 | 24 | · | · | ·
COc1ccc2c(c1)c(C(C)=O)c(C)n2CCc1ccccc1 | 26 | -6 | 21 | 26 | -8 | · | · | ·
O=c1oc(-c2ccco2)nc2c1cnn2-c1ccccc1 | 19 | 7 | 64* | 48* | 28 | 35* | · | 67*
Cc1ccc([N+](=O)[O-])cc1-c1[nH]c(-c2ccc(O)c(O)c2)nc1-c1ccccc1 | 4 | 21 | -10 | 28 | 9 | · | · | ·
S=C(Nc1cccc(Cl)c1)NC1CCCCC1 | 28 | 2 | 16 | 26 | 14 | · | · | ·
N/C(=N\OC(=O)C1CCCCC1)c1ccc(Cl)cc1 | -4 | 2 | 53* | 63* | 48* | 53* | 43* | 38*
C/C(=N\NC(=O)COc1ccc(C(C)(C)C)cc1)c1cc2ccccc2o1 | 16 | 19 | 7 | 14 | 14 | · | · | ·
CCOC(=O)CSC1=NC(=O)/C(=C/c2ccc(OC)cc2)S1 | 21 | 1 | 90* | 40* | 59* | 70* | -6 | 39*
S=C(NCCc1ccc(Cl)cc1)Nc1ccc(Cl)cc1Cl | 43 | 39 | 60* | 50* | 48* | 56* | 44* | 66*
O=C(CSc1nc(=O)n(CCCN2CCOCC2)c2c1CCCC2)Nc1ccc(Cl)cc1 | 13 | -5 | -18 | -11 | 13 | · | · | ·
Cc1ccc(C(=O)/C=C/c2ccc3ncccc3c2)cc1 | 36 | -3 | 69* | 53* | 52* | 52* | 50* | 47*
Oc1ccc(Cl)cc1-c1cc(-c2ccccc2)n[nH]1 | 14 | 55* | 60* | 43* | 55* | 36* | 58* | 22
COc1ccccc1NC(=S)NC(=O)CCc1ccccc1 | 23 | -7 | 46 | 31 | 28 | · | · | ·
O=C(NC1CC1)c1ccc2c(Cl)c3c(nc2c1)CCCC3 | -2 | -9 | 44 | 26 | 36 | · | · | ·
O=C(/C(N=Nc1cccc([N+](=O)[O-])c1)=C(/O)c1ccc(Br)cc1)C(F)(F)F | 48 | 84* | 62* | 62* | 27 | 62* | · | 73*
Cc1ccc(/C(C#N)=C\c2ccc(N3CCOCC3)o2)cc1 | 42 | -10 | 42 | 36 | 14 | · | · | ·
C=CCC[C@@H](Cc1ccc(F)cc1)C(=O)OCCNC(=O)[C@H](CC=C)CC(=O)NCCO | 8 | · | -1 | -11 | -2 | · | · | ·
CC1CC(C)CN(C(=O)c2ccc(-c3ccc([N+](=O)[O-])cc3)o2)C1 (centres undefined) | 13 | 13 | 63* | 69* | 56* | 19 | 58* | 46*
Cc1cc(C)cc(NC(=O)CSc2nc(CSc3ccc(Cl)cc3)cc(=O)[nH]2)c1 | -3 | 9 | 6 | 7 | -16 | · | · | ·
COc1ccc(Sc2nnc(Cc3ccccc3)c3ccccc23)cc1 | 9 | 12 | 23 | 31 | 28 | · | · | ·
CC1CCc2[nH]c3ccc(C(=O)O)cc3c2C1 (centres undefined) | 15 | 11 | 5 | 8 | 2 | · | · | ·
O=C(c1ccc(Cl)cc1)C(CN1CCCC1)c1ccccc1 (centres undefined) | 24 | -8 | 57* | 62* | 46* | 26 | 51* | 6
COc1ccccc1C/C(N)=N/OC(=O)COc1cc(C)cc(C)c1C | -3 | 5 | 78* | 65* | 73* | 70* | 68* | 81*
SMILES | NALP3 yeast inh | SKKanGAS inh | tim23-1 inh | tim10-1 inh | TIM10 inh | tim10-1 confirm | tim10 confirm | tim23-1 confirm
Cc1ccc2c(c1)C(=O)C(=O)N2CC1COc2ccccc2O1 (centres undefined) | 18 | 1 | 65* | 41* | 18 | 30 | · | 78*
CCOC(=O)Oc1ccc2c(=O)c(Oc3cccc(C)c3)coc2c1 | -28 | -1 | 55* | 56* | 41* | 48* | 41* | 59*
Cc1cccc(N2CCN(C(=O)c3ccc4c(c3)NC(=O)C(CSCc3cccc(F)c3)N4)CC2)c1C (centres undefined) | 12 | 7 | 13 | -5 | 3 | · | · | ·
Cc1nn(-c2ccccc2)c2c1C1(C(=O)N3c4c(cccc41)C(C)CC3(C)C)C(C#N)=C(N)O2 (centres undefined) | 3 | 12 | 69* | 75* | 52* | 73* | 43* | 78*
O=C(NC1CCC(O)CC1)c1cccc2cccnc12 (centres undefined) | 15 | 0 | -7 | -11 | 4 | · | · | ·
CCSc1nnc(NC(=O)c2cccc(OCc3c(C)noc3C)c2)s1 | 7 | 9 | 6 | 40 | 11 | 11 | · | ·
Cc1ccc(-c2nc(N/N=C/c3ccncc3)c3ccccc3n2)cc1 | 8 | 9 | 76* | 74* | 60* | 69* | 60* | 81*
CCOc1ccc(N(CC(=O)N2CCCC2)S(=O)(=O)c2ccc(Cl)cc2)cc1 | 5 | 8 | 27 | 27 | 7 | · | · | ·
N#CC(C#N)=Cc1cc2ccccc2nc1N1CCCCC1 | 13 | 11 | 78* | 53* | 41* | 42* | 13 | 71*
S=c1[nH]nc(-c2ccncc2)n1/N=C/C(Cl)=C\c1ccccc1 | 23 | 12 | 58* | 56* | 67* | 50* | 58* | 48*
O=C(Nc1nc2c(cc3c4c(cccc42)CC3)s1)c1ccccc1Cl | 9 | 4 | 11 | 10 | -16 | · | · | ·
Cc1ccccc1CC(=O)c1ccc(O)c(C)c1O | -4 | -25 | 61* | 49* | 31 | 46* | · | 66*
O=C(NC1CCCCCC1)c1cc(S(=O)(=O)N2CCCCC2)ccc1N1CCOCC1 | 16 | 9 | 8 | 23 | 20 | · | · | ·
Cc1ccc(NC(=O)C(C)c2ccc([N+](=O)[O-])cc2)cc1Cl (centres undefined) | 12 | -6 | 51* | 58* | 59* | 59* | 48* | 61*
C=C(C)Cn1c(SCC(=O)N/N=C/c2cccc(O)c2)nc2ccccc2c1=O | 16 | 2 | 14 | 12 | 7 | · | · | ·
O=C(NC(=S)NCc1ccccc1)c1ccccc1Br | 26 | 5 | 43 | -3 | 12 | · | · | ·
Cc1cccc(Oc2cc(NC(=O)c3ccccc3)cc([N+](=O)[O-])c2)c1 | 20 | 35 | 31 | 44* | 53* | 36* | 2 | ·
